# HTR5A inv ag: HTR5A inverse agonism, opioid heterodimer counter-screen; HTR5A cell line, luminescence; inhibition, % at 9.3 µM; actives 0.083% (n = 340,000); in the data active means inhibition mostly above about 23%, no sharp cut-off; inactive means mostly below about 18%;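 further: 0% = cells with DMSO and 100% = no-cell wells with DMSO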
# HTR5A ag: HTR5A agonism, opioid heterodimer counter-screen; HTR5A agonist assay, luminescence, cell-based; activation, % at 9.3 µM; actives 0.61% (n = 340,000); in the data active means activation mostly above about 9.5%, no sharp cut-off; inactive means mostly below about 7.6%;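 further: 0% = cells with vehicle only and 100% = reference agonist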
# OPRM1-OPRD1 ag: OPRM1-OPRD1 heterodimerization agonism | actives 0.3% (n = 340,000) | activation, % at 9.3 µM | cells, luminescence;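 further: 0% = vehicle-treated cells and 100% = reference agonist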
# MOR-DOR inv ag: inverse agonists of human mu-delta opioid receptor heterodimerization | inhibition, % at 9.3 µM | cell-based MOR-DOR heterodimer luminescence, inverse agonism | actives 0.21% (n = 340,000) | AID 504357; in the data active means inhibition above about 22%, passing the limit was not always enough;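 further: 0% = cells with DMSO and 100% = wells without cells with DMSO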
# OPRM1-D1 ag cf: confirmation of human OPRM1-OPRD1 heterodimerization agonists; shares compounds with OPRM1-OPRD1 ag; cells, MOR-DOR heterodimerization, luminescence complementation; actives 45% (n = 830); activation, % at 9.3 µM;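 further: 0% = vehicle-treated cells and 100% = reference agonist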
# HTR5A ag counter: activates human HTR5A in OPRM1-OPRD1 agonist counter-screen; shares compounds with OPRM1-OPRD1 ag; activation, % at 9.3 µM; actives 8% (n = 830); HTR5A agonist counterscreen, cell luminescence; in the data active means activation above about 17%;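 further: 0% = vehicle-treated cells and 100% = reference agonist response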
# OPRM1-D1 inv cf: confirmation of human OPRM1-OPRD1 heterodimerization inverse agonists. shares compounds with MOR-DOR inv ag. cells expressing OPRM1/OPRD1 heterodimer, luminescence. inhibition, % at 9.3 µM. actives 20% (n = 580); in the data active means inhibition above about 32%;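 further: 0% = cells with DMSO and 100% = wells lacking cells with DMSO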
# HTR5A inv count: counter-screen for OPRM1-OPRD1 inverse agonists: human HTR5A inverse agonism; shares compounds with MOR-DOR inv ag; HTR5A-expressing cells, luminescence; inhibition, % at 9.3 µM; 580 tested, under 10 active; call rule not given here;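 further: 0% = cells with DMSO and 100% = no-cell wells with DMSO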
# An asterisk follows results filed as active; . = no result shown. Sampled rows, rich in hits. Any-hit rate of the full collection: about 1.1%. Unless noted, no stated cut-off is given here; in the data, active means activation above about 18%; inactive means the rest.
SMILES,HTR5A inv ag,HTR5A ag,OPRM1-OPRD1 ag,MOR-DOR inv ag,OPRM1-D1 inv cf,HTR5A inv count,others
CC(=O)C1CCC2(O)C3CCC4=CC(=O)CCC4(C)C3CCC12C (stereo not drawn),9,-2,-4,19,.,.,
COCCOC(=O)c1c(N)n(Cc2ccco2)c2nc3ccccc3nc12,3,-1,-5,29*,3,5,
CCOC(=O)c1c(NS(=O)(=O)c2ccccc2)n(CCCOC)c2nc3ccccc3nc12,-29,-3,-10,46*,-51,-118,
ON1C2CCCCC2N(O)C1c1ccccc1F (stereo not drawn),9,-3,-9,54*,-472,-63,
CC(C)(C)NC(=O)CN1CCCN(C(=O)COc2ccc(Cl)c3ccccc23)CC1,-17,-2,-1,2,.,.,
CC1CCC/C=C/C2CC(O)CC2C(O)/C=C/C(=O)O1 (stereo not drawn),-29,0,-6,38*,14,-3,
CC(=O)NCCc1c[nH]c2ccccc12,9,0,0,-1,.,.,
Cc1ccc(C2=CCNCC2)cc1,-18,7,-2,8,.,.,
CNP(=S)(NC)OCCOc1ccc(OC)cc1,28,0,-1,3,.,.,
S=P(N1CCCCCC1)(N1CC1)N1CC1,8,-2,-1,5,.,.,
COC(=O)c1c(N)n(Cc2ccc(OC)cc2)c2nc3ccccc3nc12,-13,-2,-7,32*,-15,0,
COc1ccc(P2(=O)Nc3ccccc3N2)cc1,-4,0,11,-57,.,.,
C[C@H]1CCC/C=C/C2C[C@H](O)CC2[C@H](O)/C=C/C(=O)O1 (stereo partly drawn),-2,1,-7,38*,19,-3,
Cc1cc([N+](=O)[O-])c(Cl)cc1NC(=O)C(C)C,5,-3,0,-1,.,.,
Clc1ccc(C(c2ccc(Cl)cc2)n2cc[n+](CC(OCc3ccc(Cl)cc3Cl)c3ccc(Cl)cc3Cl)c2)cc1 (stereo not drawn),-10,20,63*,-347,.,.,OPRM1-D1 ag cf=50*;HTR5A ag counter=10
Cc1c(CCN)ccc2c1[nH]c1ccccc12,-2,0,-1,6,.,.,
Cc1ccc(C)c(C2(O)CC(C)N(C)CC2C)c1 (stereo not drawn),1,1,-4,18,.,.,
C=C1C(=O)O[C@@H]2C[C@@H](C)[C@@H]3C=CC(=O)[C@@]3(C)[C@@H](OC(=O)CC(=O)O[C@H]3[C@@H]4C(=C)C(=O)O[C@@H]4C[C@@H](C)[C@@H]4C=CC(=O)[C@]43C)[C@H]12,7,-2,-8,46*,.,.,
Cc1cc(NC(=O)COC(=O)c2c(C)nn(Cc3ccccc3)c2C)no1,-5,12*,0,-2,.,.,
O=c1c2ccccc2nc(/C=C/c2ccc(O)cc2)n1-c1cccc(O)c1,-25,9.8*,-2,12,.,.,
CC1CN(c2ccc([N+](=O)[O-])c3cccnc23)CC(C)N1 (stereo not drawn),-30,12,0,-1,.,.,
CN1CC2([N+](=O)[O-])CC=C(Cl)C([N+](=O)[O-])(C1)C2 (stereo not drawn),-9,3,-2,11,.,.,
C=CC1CN2CCC1CC2[C@@H](OC(=O)c1ccc(OC)cc1)c1ccnc2ccccc12 (stereo partly drawn),8,-3,-2,10,.,.,

# Screening results deposited in PubChem BioAssay by The Scripps Research Institute Molecular Screening Center.
